The whole screen tested about 69,000 compounds, of which about 1,000 (1.4%) showed an effect of 50% or more. The sample as a whole holds a higher share of strong results than the screen did.

Consider 49 molecules from ChEMBL document CHEMBL3988442, “University of Dundee, Small-Polar-MMV Screening Library” (2021).

In the experiment the test system is Leishmania donovani. As to the kind of experiment: Leishmania intramacrophage assay. It counts as functional, organism-based. Also noted: scale not given: in the data most compounds retested in dose-response had high values.

Turning to `O=C(O)C(F)(F)F.c1cnc(NCc2nnn3c2CN(Cc2ccsc2)CCC3)nc1`, the “Percent Effect” value (30.3 µM, […]) is given as -35.49%.
As for `Cc1ccc(OCCNc2cccc(C(=O)N3CCOCC3)c2)cc1`, the “Percent Effect” value (30.3 µM, […]) was found to be 19.35%.
On the same count and under the same terms, under `CC(=O)NCc1cccc(-n2ccnc2-c2cccc(C(=O)O)c2)c1` stands -4.637%; under `CC(C)C(NC(=O)c1ccccc1F)C(=O)Nc1cnn(C)c1` (centres undefined), 14.78%.
On to `Cc1ccc(-c2cc(C(=O)NCCN3CCCS3(=O)=O)[nH]n2)cc1`, for which the “Percent Effect” value (30 µM) is -10.89%.
With `CC(C)c1nc(C2CCCN(C(=O)CCCn3ccnc3)C2)no1` (centres undefined), for the setting “30 µM”, the “Percent Effect” value worked out at 30.47%.
For the molecule `NC(=O)C1CCCN1C1CCN(C(=O)c2ccc3c(c2)OCO3)CC1` (centres undefined), the “Percent Effect” value (30.3 µM, […]) was determined as 5.65%.
For `COc1ccc(NCc2nc(=O)n(CCC(C)C)[nH]2)cc1`, the “Percent Effect” value (30 µM, 30.03 µM) is 11.21%.
As for `O=C(Cc1cccc(F)c1)NCCNCc1ccc2c(c1)CCO2`, the “Percent Effect” value (30 µM, 30.03 µM) is listed as 29.87%.
As for `O=c1[nH]c2nc(NCC3CCCO3)ncc2c(=O)n1-c1ccc(F)cc1` (centres undefined), the “Percent Effect” value (30.3 µM, […]) is 51.53%.
For the molecule `O=c1[nH]c2nc(NC3CC3)ncc2c(=O)n1-c1ccc(F)cc1`, the “Percent Effect” value (30.3 µM, […]) was 24.05%.
Regarding `O=c1[nH]c2nc(NCC3CCCO3)ncc2c(=O)n1-c1cccc(F)c1` (centres undefined), the “Percent Effect” value (30.3 µM, […]) was 20.13%.
Same read-out and setting: under `O=C(c1cc(C2CCCCN2CCO)n[nH]1)N1CCOCC1.O=CO` (centres undefined) stands -5.533%.
On to `CN[C@@H](C)C(=O)N(Cc1cccc(C)c1)Cc1ccccc1OC`, for which, where the note is “30.3 µM, […]”, the “Percent Effect” value is 82.29%.
Regarding `COc1ccccc1CN(Cc1cccc(C)c1)C(=O)[C@@H](N)CC(=O)O`, the “Percent Effect” value (30.3 µM, […]) was 13.42%.
Turning to `COCC(=O)N(Cc1cccc(C)c1)Cc1ccccc1OC`, where the note is “30.3 µM, […]”, the “Percent Effect” value is 40.9%.
For the molecule `CC1CN(C(=O)C2(c3cccc(F)c3)CCOCC2)CCO1` (centres undefined), the “Percent Effect” value (30.3 µM, […]) was determined as 18.33%.
`O=C(NCCCN1CCc2ccccc2C1)c1ccccc1Br`: the “Percent Effect” value (30 µM) was found to be 36.73%.
On the same count and under the same terms, for `Cc1ccccc1C(=O)NCCCN1CCc2ccccc2C1` the value was 9.574%.
For the molecule `O=C(NCCCN1CCc2ccccc2C1)c1ccccc1Cl`, the “Percent Effect” value (30 µM) is on record as 53%.
Take `N#Cc1ccc(OCC(O)CN2CCC(Cn3cccn3)CC2)cc1` (centres undefined): the “Percent Effect” value (30 µM) came to 5.34%.
For the molecule `O=C(O)C(F)(F)F.O=C(O)[C@]12CCCN(CC3CCOC3)C[C@H]1CN(c1ncccn1)C2` (some centres undefined), where the note is “30.3 µM, […]”, the “Percent Effect” value was 22.4%.
In the case of `O=C(O)C(F)(F)F.O=C(O)[C@]12CCCN(C3CCOC3)C[C@H]1CN(c1nncs1)C2` (some centres undefined), the “Percent Effect” value (30.3 µM, […]) is listed as 23.22%.
The same measure, in the same setting: under `Cc1cnc(N2C[C@@H]3CN(C4CCOC4)CCC[C@]3(C(=O)O)C2)nc1.O=C(O)C(F)(F)F` (some centres undefined) stands 51.36%.
Regarding `CC(C)(C)OC(=O)N1CCCC[C@H]1C(=O)NCc1nccs1`, for the setting “30 µM, 30.03 µM”, the “Percent Effect” value turned out to be 12.63%.
As to `CCc1c(C)sc(NC(=O)CN2CCOCC2)c1C(=O)OC`, under “30.3 µM, […]”, the “Percent Effect” value was -39.48%.
`CCOC(=O)c1c(NC(=O)CN2CCN(C(C)=O)CC2)sc(C)c1C`: where the note is “30.3 µM, […]”, the “Percent Effect” value worked out at 29.91%.
As to `CCc1c(C)sc(NC(=O)CN2CCN(CC)CC2)c1C(=O)OC`, the “Percent Effect” value (30 µM, 30.03 µM) is 52.48%.
With `Cc1cc(NC(=O)CN2CCCC2c2c(C)nn(C)c2Cl)on1` (centres undefined), for the setting “30 µM”, the “Percent Effect” value worked out at 24.03%.
As to `CCc1cc(CN(C)C(=O)c2cc(=O)[nH]c(=O)[nH]2)on1`, where the note is “30.3 µM, […]”, the “Percent Effect” value was 53.82%.
As to `CCc1cc(CN(C)C(=O)c2cnn[nH]2)on1`, the “Percent Effect” value (30.3 µM, […]) is recorded as 12.71%.
Consider `CCc1cc(CN(C)C(=O)c2cnon2)on1`, for which, where the note is “30.3 µM, […]”, the “Percent Effect” value was determined as 11.76%.
The same measure, in the same setting: under `CCN1CCN(C(=O)c2cc(-c3cccs3)cs2)CC1` stands -1.143%; under `Cc1ccc(Cl)cc1NC(=O)C1CSc2ncc(C)c(=O)n2C1` (centres undefined), 17.12%.
With `COc1cccc(CN(C)c2ncc(C(N)=O)cc2Cl)c1`, the “Percent Effect” value (30.3 µM, […]) is given as -8.015%.
Turning to `CCc1ncc(C(=O)NCCNc2ncnc3sccc23)s1`, the “Percent Effect” value (30.3 µM, […]) worked out at 26.76%.
For the molecule `Cc1ncc(C(=O)NCCNc2ncnc3sccc23)s1`, under “30.3 µM, […]”, the “Percent Effect” value is 20.47%.
As to `CCc1nc(C)c(C(=O)NCCNc2ncnc3sccc23)s1`, where the note is “30.3 µM, […]”, the “Percent Effect” value came out at 59.68%.
Consider `CC1(C)CCC(C(=O)N2CCCO2)c2ccccc21` (centres undefined), for which the “Percent Effect” value (30.3 µM, […]) came out at 9.47%.
Regarding `CN(C)S(=O)(=O)N1CCC(c2c(C(N)=O)sc3ccccc23)C1` (centres undefined), the “Percent Effect” value (30.3 µM, […]) turned out to be 31.42%.
Turning to `NC(=O)Nc1cccc(F)c1C(=O)NC1CCCC1`, for the setting “30.3 µM, […]”, the “Percent Effect” value stood at 3.755%.
For the molecule `CC(C)Oc1cccc(CNC(Cc2ccsc2)c2nccs2)c1.Cl` (centres undefined), the “Percent Effect” value (30.3 µM, […]) is listed as -38.1%.
Consider `COc1ccc(CNC(Cc2ccsc2)c2ncccc2C)cc1OC` (centres undefined), for which the “Percent Effect” value (30.3 µM, […]) came out at 25.36%.
As for `COc1ccc(CNC(Cc2ccsc2)c2ccc(C)cn2)cc1OC.Cl` (centres undefined), under “30.3 µM, […]”, the “Percent Effect” value is given as 12%.
Take `COc1ccc(CNC(Cc2ccsc2)c2ccc(C)cn2)c(OC)c1` (centres undefined): the “Percent Effect” value (30.3 µM, […]) stood at 62.45%.
Same read-out and setting: under `COc1cccc(OC)c1CNC(Cc1ccsc1)c1ccc(C)cn1` (centres undefined) stands 99.68%; under `Cc1cccnc1C(Cc1ccsc1)NCc1cnc(N(C)C)nc1` (centres undefined), 17.18%.
With `N#Cc1c2n(c3c(=O)[nH]cnc13)CCCCC2`, the “Percent Effect” value (30.3 µM, […]) came out at 19.13%.
Turning to `Cc1ccccc1CNCc1cc(Cl)ccc1O`, the “Percent Effect” value (30.3 µM, […]) is -18.5%.
